# From PubChem BioAssay
# AMPAR-TARP mod: modulators of GluA2-stargazin AMPA receptor complexes, primary screen, cell-based, membrane potential dye; HEK293 GluA2+stargazin, membrane potential dye (FDSS), glutamate EC50; hits were called plate by plate, in both directions; Voltage-dependent calcium channel gamma-2 subunit (Mus musculus) + Glutamate receptor 2 …; actives 3.5% (n = 40,000); calls only at 30 µM;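 active = any of four per-well response measures lying three or more SD from its plate-wide compound average, in either direction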
# GIRK2 activator: activators of NPY4-receptor-primed GIRK2 channels, summary, cell-based, HEK293, thallium flux; G protein-activated inward rectifier potassium channel 2 (Homo sapiens), P48051; 34,000 tested, under 10 active; activation (% efficacy), % for hits at 37.5 µM; HEK293 GIRK2/NPY4 cells, thallium flux fluorescence;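 active = primary screen hit, no activity in plain HEK293 cells, and in GIRK2-only cells above 5% efficacy rising with concentration; inactive = the rest, including fluorescent compounds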;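 also: efficacy is normalized control-subtracted fluorescence 15 s after thallium addition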
# Calls only; 0 = inactive; - = no result given; + = active, no number. The full list was thinned out, with hits kept by preference.
SMILES,AMPAR-TARP mod,GIRK2 activator
Cc1cccc(NC(=O)c2ccc3nn(CC(=O)N4CCN(c5ccccc5)CC4)c(=O)n3c2)c1,0,0
COc1ccc(C(=O)NCC(c2ccc(F)cc2)N2CCOCC2)cc1 (stereo not given),0,-
COc1cc(NS(=O)(=O)c2ccc(F)cc2)ccc1N1CCCCC1=O,0,0
CC(C)Cn1c(SCC#N)nc2cc(C(=O)NC(C)C)ccc2c1=O,0,-
Cn1cccc1C(O)CNC(=O)Nc1cccc(C(F)(F)F)c1 (stereo not given),0,0
CCCC(=O)Nc1ccc(C(=O)NCCNC(=O)c2ccccc2OC)cc1,0,0
CCOC(=O)c1sc(NC(=O)c2ccncc2)c(C(=O)OCC)c1C,+,-
COc1ccc(CCNC(=O)CC2CCCCN2S(=O)(=O)c2ccc(OC)cc2)cc1 (stereo not given),0,-
O=C(NCC(c1ccc(F)cc1)N1CCOCC1)C1CCCCC1 (stereo not given),+,-
O=C(NCCc1cccs1)C1CCN(c2cc(Oc3ccccc3)ncn2)CC1,0,0
Cn1cccc1C(CNC(=O)C(=O)NC1CCCC1)N1CCCC1 (stereo not given),0,0
O=C(N1CCC(Cn2cccn2)CC1)C1(c2ccc(Cl)cc2)CCCC1,+,0
CC(C)(C)c1cc(NC(=O)CSCc2ccccc2)n(CCO)n1,+,0
COc1ccc(C2CCN(C(=O)c3ccccc3Cl)C2)cc1 (stereo not given),0,-
COc1cccc(C(CNC(=O)COc2ccccc2)N2CCOCC2)c1 (stereo not given),+,0
COc1ccc(NC(=O)CC2=NS(=O)(=O)c3ccccc3N2)c(OC)c1,0,0
COC(=O)Nc1ccc(S(=O)(=O)N2CCCC(C(=O)Nc3cccc(C(F)(F)F)c3)C2)cc1 (stereo not given),0,-
CCCc1c(C(=O)NC2CCCC2)nnn1-c1ccc(Cl)cc1,+,0
CCn1c(=O)c2c(nc3n(-c4cc(OC)ccc4OC)c(-c4ccccc4)cn23)n(C)c1=O,0,0
COc1cccc(CCNC(=O)CC2CCCCN2S(=O)(=O)c2ccc(Cl)cc2)c1 (stereo not given),+,-
COc1ccc(CCNC(=O)Nc2ccc3c(c2)N(C(=O)c2ccccc2)CCC3)cc1,-,0
COc1ccc(C(CNC(=O)C2CCCCC2)N2CCOCC2)cc1 (stereo not given),+,-
CCNS(=O)(=O)c1ccc(OC)c(NC)c1,0,0
CCOc1cn(-c2ccc(F)cc2)nc1C(=O)N1c2ccccc2CC1C (stereo not given),+,0
CCc1ccccc1NC(=O)Cn1nc(SC)c(S(=O)(=O)c2ccc(F)cc2)c1N,0,-
SMILES,AMPAR-TARP mod,GIRK2 activator
COc1cc(CN2CCC(COCc3ccccc3)CC2)cc(OC)c1,+,0
CCOCCCNC(=O)c1c(NC(=O)c2snnc2CC)sc2c1CCCC2,0,0
CCCn1c(=O)c2c(nc3n2CC(C)CN3c2ccccc2OC)n(C)c1=O (stereo not given),+,-
CC(C)(C)n1ncc2c(=O)n(NC(=O)/C=C/c3ccccc3)cnc21,+,0
CCn1c(=O)c2c(nc3n(CCCOC)c(C)c(C)n23)n(C)c1=O,0,0
NC(=O)c1cccc(NC(=O)c2ccoc2)c1,0,0
Cc1nnc(C2CCN(CC(=O)NCCc3ccccc3)CC2)s1,0,0
CSc1ccccc1NC(=O)C(=O)NCC1CCN(C)CC1,0,0
Cc1nc(NC(=O)CCS(=O)(=O)c2ccc(Cl)cc2)sc1C,0,0
COc1cccc(-c2nc(COC(=O)c3nnn(-c4ccc(F)cc4)c3C)c(C)o2)c1OC,0,0
Cc1ccc(-n2ccnc2N2CCN(C(=O)CCCc3ccccc3)CC2)cc1,+,0
C=CCN1CC(c2nc3ccccc3n2Cc2ccccc2C)CC1=O (stereo not given),0,-
Cc1cc(N2CCCCC2)nc(N2CCN(C(=O)c3ccccc3)CC2)n1,+,-
COc1ccccc1-c1cnn2c(NCCc3ccccc3)cc(C)nc12,+,0
COc1ccc(S(=O)(=O)N2CCCc3cc(NC(C)=O)ccc32)cc1,0,-
COCCn1c(-n2nc(C)c(C)c2C)nc2c1c(=O)n(Cc1ccc(F)cc1)c(=O)n2C,0,-
Cc1c(Cl)cccc1NC(=O)Cn1c(=O)c(CNc2ccccc2)cc2cc3c(cc21)OCCO3,+,0
O=C(COc1ccc(Cl)cc1Cl)Nc1ccc2scnc2c1,0,0
CC(=O)OCCN1C(=O)c2cccc3c(N4CCCCC4)ccc(c23)C1=O,+,-
Cc1ccc2nc(NC(=O)c3ccc(S(=O)(=O)C(C)C)cc3)sc2c1,+,-
COc1ccc(C(CNC(=O)C(=O)Nc2ccccc2[N+](=O)[O-])N2CCOCC2)cc1 (stereo not given),-,0
COc1ccc(-c2nnc(NC(C)=O)o2)c(OC)c1,+,-
CC(C)S(=O)(=O)c1ccc(C(=O)Nc2nc3cc4c(cc3s2)OCCO4)cc1,0,0
COc1cc(C)c(S(=O)(=O)NCCOc2ccc(-c3ccc(F)cc3)nn2)cc1C,+,0
O=C(c1ccc(S(=O)(=O)N2CCc3ccccc3C2)cc1)N1CCCc2ccccc21,0,-
SMILES,AMPAR-TARP mod,GIRK2 activator
COc1ccc(N(C)S(=O)(=O)c2ccsc2-c2nc(-c3ccc(SC)cc3)no2)cc1,+,0
CCOC(=O)N1CCc2c(sc(NC(=O)c3cc4ccccc4o3)c2C(N)=O)C1,0,-
CCOC(CNC(=O)C(=O)Nc1ccc(N2CCCCS2(=O)=O)cc1)OCC,+,-
COc1ccc(C)cc1S(=O)(=O)N1CC(C)CC(C)C1 (stereo not given),0,-
Fc1ccc(N2CCN(C(=S)Nc3ccc(Nc4ccccc4)cc3)CC2)cc1,0,-
CSc1ccc(CC(=O)Nc2ccc([N+](=O)[O-])cc2)cc1,+,-
CSc1cccc(NC(=O)C(=O)NC2CCCCCC2)c1,0,-
CC(=O)N1CCc2c(sc(NC(=O)c3cc(C)n(C)n3)c2-c2nc3ccccc3s2)C1,+,0
CCc1cc(S(=O)(=O)N2CCN=C2c2ccccc2)ccc1OC,+,0
Cc1ccc2c(c1)CCCN2C(=O)C1CCN(c2ccc(-c3ccccc3C)nn2)CC1,0,0
Cc1cc(NC(=O)/C=C/c2ccccc2)on1,-,0
O=C(CSc1ccc(F)cc1)NCC1CCN(C(=O)/C=C/c2ccco2)CC1,0,0
COc1ccc(C2c3cccn3CCN2S(=O)(=O)c2ccc(F)cc2)cc1OC (stereo not given),0,0
O=C(Nc1ccc2c(c1)OCCO2)c1ccc(S(=O)(=O)c2ccc(Cl)cc2)nc1,0,0
O=S(=O)(Cc1cccc(Cl)c1)N(Cc1ccccn1)Cc1ccco1,-,0
COc1cc(OC)c(NC(=O)CS(=O)(=O)c2cccs2)cc1Cl,0,0
COc1ccc(-c2nnc3ccc(OCCNC(=O)Nc4cccs4)nn23)cc1OC,+,0
COC(=O)c1sccc1S(=O)(=O)N(CC(=O)Nc1cc(C)ccc1C)c1ccc(Cl)cc1,0,0
COc1nn(C)cc1C(=O)NCC(O)(c1ccccc1)C1CC1 (stereo not given),0,-
CCNc1cc(C)nc(N2CCN(C(=O)COc3ccccc3)CC2)n1,0,0
CC(=O)N1CCc2c(sc3nc(SCc4ccc([N+](=O)[O-])cc4)n(Cc4ccco4)c(=O)c23)C1,0,-
O=C(Nc1ccc2c(c1)N(S(=O)(=O)c1ccc(F)cc1)CCC2)c1cc(-c2ccccc2)on1,0,0
COC(=O)c1sccc1S(=O)(=O)N(CC(=O)Nc1ccccc1)c1ccccc1,0,0
